# Results filed as inconclusive are left out. Active and inactive are the calls of the source. The call rests on the fitted dose curve; in most records, active means well fitted curve in the direction sought with a large enough effect; inconclusive means small, poorly fitted or top-dose-only effect, or another doubt; inactive means no such curve, though single readings can be large; an effect the other way counts as inactive or inconclusive.
# Experiments:
# [1] = Quantitative High-Throughput drug screen in 47 multiple myeloma cell lines against the NCATS MIPE library collection: KMS12BM_JCRB cell viability assay (AID 1918971); further: nearly all actives have a fitted effect of over 35% in size
# Summary of the method: (§1)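 Relative luminescence from CellTiter-Glo served as the viability signal, referenced to DMSO-treated (100%) and cell-free medium (0%) controls. Treatment lasted 48 hours at 37C with 500 cells per well.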
# [2] = Quantitative High-Throughput drug screen in 47 multiple myeloma cell lines against the NCATS MIPE library collection: MOLP8_DSMZ cell viability assay (AID 1918977); further: nearly all actives have a fitted effect of over 45% in size
# Summary of the method: (§2)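 Viability after 48 h drug exposure was measured as ATP-dependent luminescence. Cells, 500 per well, sat at 37 °C under 5% CO2; DMSO wells set 100%, media-only wells 0%.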
# [3] = Quantitative High-Throughput drug screen in 47 multiple myeloma cell lines against the NCATS MIPE library collection: NCIH929_DSMZ cell viability assay (AID 1918978); further: nearly all actives have a fitted effect of over 35% in size
# Summary of the method: as §2
# [4] = Quantitative High-Throughput drug screen in 47 multiple myeloma cell lines against the NCATS MIPE library collection: OCIMY1_PLB cell viability assay (AID 1918979); further: nearly all actives have a fitted effect of over 35% in size; on viability: series mostly up to about 46 µM
# Summary of the method: as §2
# [5] = Quantitative High-Throughput drug screen in 47 multiple myeloma cell lines against the NCATS MIPE library collection: KMS12PE_JCRB cell viability assay (AID 1918972); further: nearly all actives have a fitted effect of over 30% in size; on viability: series mostly up to about 46 µM
# Summary of the method: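 qHTS of the MIPE 4.0 collection: 500 myeloma cells/well, 48 h drug exposure at 37C in 5% CO2, then CellTiter-Glo for 5 min at room temperature before luminescence reading.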
# [6] = Quantitative High-Throughput drug screen in 47 multiple myeloma cell lines against the NCATS MIPE library collection: KMS26_JCRB cell viability assay (AID 1918975); further: nearly all actives have a fitted effect of over 45% in size
# Summary of the method: as §1
# [7] = Quantitative High-Throughput drug screen in 47 multiple myeloma cell lines against the NCATS MIPE library collection: MMM1_PLB cell viability assay (AID 1918976); conditions: MMM1 myeloma cells viability, CellTiter-Glo, 48 h; further: nearly all actives have a fitted effect of over 35% in size
# Summary of the method: as §2
# [8] = Quantitative High-Throughput drug screen in 47 multiple myeloma cell lines against the NCATS MIPE library collection: MM1S_ATCC cell viability assay (AID 1918980); further: nearly all actives have a fitted effect of over 45% in size
# Summary of the method: as §2
# [9] = Quantitative High-Throughput drug screen in 47 multiple myeloma cell lines against the NCATS MIPE library collection: KMS21BM_JCRB cell viability assay (AID 1918974)
# Description: PI: Beverly A. Mock Ph.D.
# Laboratory of Cancer Biology and Genetics,
# Center for Cancer Research, National Cancer Institute,
# National Institute of Health, Bethesda, Maryland
# Drug resistance and disease progression are common in multiple myeloma (MM) patients, underscoring the need for new therapeutic combinations. […] We hypothesized that effective combinations would reduce MYC expression and enhance p16 activity. […] These preclinical data identify potentially useful drug combinations for evaluation in drug-resistant MM and reveal potential mechanisms of combined drug sensitivity.
# Described herein is the primary MIPE qHTS used to cherrypick compounds. Validated compounds were then further tested for potential synergistic activiy.
# [1] Peat TJ, Gaikwad SM, Dubois W, Gyabaah-Kessie N, Zhang S, Gorjifard S, Phyo Z, Andres M, Hughitt VK, Simpson RM, Miller MA, Girvin AT, Taylor A, Williams D, D'Antonio N, Zhang Y, Rajagopalan A, Flietner E, Wilson K, Zhang X, Shinn P, Klumpp-Thomas C, McKnight C, Itkin Z, Chen L, Kazandijian D, Zhang J, Michalowski AM, Simmons JK, Keats J, Thomas CJ, Mock BA. Drug combinations identified by high-throughput screening promote cell cycle transition and upregulate Smad pathways in myeloma. Cancer Lett. 2023 Aug 1;568:216284. doi: 10.1016/j.canlet.2023.216284. Epub 2023 Jun 24. PMID: 37356470; PMCID: PMC10408729.
# SEQUENCE No. (e.g., 1, 2, 3, etc.); […] (e.g., Cells, Incubation, Reagent, etc.); VALUE and DESCRIPTION.
# 1; Cells; 5 uL; white, solid bottom 1536-well Greiner assay plate.
# 2; Compounds; 23 nL; Kalypsis pin tool (Wako USA) equipped with a 1536-well pin head to transfer to the assay plates.
# 3; Incubation; 48 hours; 37C incubation.
# 4; Reagent;5uL; CellTiter Glo (Promega).
# 5; Detector; 425V; Luminescence; Viewlux PerkinElmer.
# NOTES (numbers refer to Sequence numbers above)
# 1. The cell-based screening methods employed in this study were like those previously published. Briefly, the corresponding myeloma cell lines were screened in 1,536-well plates with 500 cells, 5-uL per well for inhibition of cell viability (assessed by measuring ATP levels with CellTiterGlo).
# 2. NCATS MIPE 4.0 library of approved and investigational drugs were added using the Kalypsis pin tool. Wells treated with DMSO only for 100% viability and media only wells for 0% viability were used as controls.
# 3. The assay plates were covered and incubated for 48 hours in a 37C, 5% CO2 incubator with controlled humidity.
# 4. After 48 hours, CellTilter-GloTM luminescent substrate mix (Promega) reagent was added to the assay plate and plates we incubated for 5 min at room temperature.
# 5. Signal was measured as median relative luminescence units on a ViewLux (PerkinElmer) multiplate reader.
# [1] Heske CM, Davis MI, Baumgart JT, Wilson K, Gormally MV, Chen L, Zhang X, Ceribelli M, Duveau DY, Guha R, Ferrer M, Arnaldez FI, Ji J, Tran HL, Zhang Y, Mendoza A, Helman LJ, Thomas CJ. Matrix Screen Identifies Synergistic Combination of PARP Inhibitors and Nicotinamide Phosphoribosyltransferase (NAMPT) Inhibitors in Ewing Sarcoma. Clin Cancer Res. 2017 Dec 1;23(23):7301-7311. doi: 10.1158/1078-0432.CCR-17-1121. Epub 2017 Sep 12. PMID: 28899971; PMCID: PMC6636827.
# [10] = Quantitative High-Throughput drug screen in 47 multiple myeloma cell lines against the NCATS MIPE library collection: KMS20_JCRB cell viability assay (AID 1918973); further: nearly all actives have a fitted effect of over 45% in size
# Summary of the method: as §1
# Potency means the concentration at half of the fitted maximal effect.
SMILES,Potency [1],Potency [2],Potency [3],Potency [4],Potency [5],Potency [6],Potency [7],Potency [8],Potency [9],Potency [10]
COc1ccc(C(=O)c2c(C)n(CCN3CCOCC3)c3ccccc23)cc1,inactive,inactive,inactive,inactive,,,,,,
Cn1c(CCCC(=O)O)nc2cc(N(CCCl)CCCl)ccc21,7430 nM (active),3320 nM (active),13200 nM (active),,inactive,5900 nM (active),10500 nM (active),23500 nM (active),,
Cn1cc(C2=C(c3cn(C4CCN(Cc5ccccn5)CC4)c4ccccc34)C(=O)NC2=O)c2ccccc21,23500 nM (active),inactive,5900 nM (active),inactive,2350 nM (active),16600 nM (active),,7430 nM (active),166 nM (active),
CN(C)CCN(C)CCc1ccc(Cl)c(Cl)c1,inactive,,inactive,,23500 nM (active),inactive,,,,inactive
CNCC(O)c1ccc(O)cc1 (centres undefined),inactive,inactive,inactive,inactive,inactive,,,14800 nM (active),,
C[C@@H]1[C@@H](C(=O)C[C@H]2O[C@@H]3O[C@]4(C)CC[C@@H]5[C@H](C)CC[C@@H]([C@H]2C)[C@@]35OO4)O[C@@H]2O[C@]3(C)CC[C@H]4[C@H](C)CC[C@@H]1[C@@]24OO3,372 nM (active),526 nM (active),132 nM (active),,83.3 nM (active),590 nM (active),418 nM (active),16600 nM (active),,469 nM (active)
Cc1cccc(C)c1NC(=O)CN1CCCC1=O,inactive,,inactive,inactive,inactive,inactive,,235 nM (active),,
C[C@@H]1[C@@H](CC(C[C@H]2O[C@@H]3O[C@]4(C)CC[C@@H]5[C@H](C)CC[C@@H]([C@H]2C)[C@@]35OO4)C[S+](=O)([O-])c2ccc(COC(=O)N(C)C)cc2)O[C@@H]2O[C@]3(C)CC[C@H]4[C@H](C)CC[C@@H]1[C@@]24OO3 (some centres undefined),148 nM (active),187 nM (active),83.3 nM (active),187 nM (active),83.3 nM (active),296 nM (active),148 nM (active),526 nM (active),,264 nM (active)
Fc1ccc(C(OCCN2CCN(CCCc3ccccc3)CC2)c2ccc(F)cc2)cc1,14800 nM (active),,13200 nM (active),26400 nM (active),,16600 nM (active),14800 nM (active),18700 nM (active),,9350 nM (active)
N[C@@H](Cc1ccc(N(CCCl)CCCl)cc1)C(=O)O,16600 nM (active),5900 nM (active),3320 nM (active),16600 nM (active),16600 nM (active),23500 nM (active),4690 nM (active),13200 nM (active),,
C=C(C)[C@H]1Cc2c(ccc3c2O[C@@H]2COc4cc(OC)c(OC)cc4[C@@H]2C3=O)O1,2640 nM (active),,1870 nM (active),,,,166 nM (active),1320 nM (active),209 nM (active),332 nM (active)
CNC(=O)c1ccc(N2C(=S)N(c3ccc(C#N)c(C(F)(F)F)c3)C(=O)C23CCC3)cc1F,,,1320 nM (active),inactive,,18700 nM (active),,1050 nM (active),,8330 nM (active)
Cc1cc(SCc2sc(-c3ccc(C(F)(F)F)c(F)c3)nc2C)ccc1OCC(=O)O,,,20900 nM (active),inactive,18700 nM (active),4690 nM (active),,9350 nM (active),,
COc1ccc2c(c1OC)CN1CCc3cc4c(cc3C1C2)OCO4 (centres undefined),18700 nM (active),,inactive,inactive,,,26400 nM (active),,,
CN(C)CCc1ccc(O)cc1,inactive,inactive,inactive,inactive,inactive,inactive,1660 nM (active),inactive,inactive,
Cc1sc2c(c1C)C(c1ccc(Cl)cc1)=N[C@@H](CC(=O)OC(C)(C)C)c1nnc(C)n1-2,187 nM (active),,148 nM (active),,29.6 nM (active),526 nM (active),1050 nM (active),1320 nM (active),,1180 nM (active)
CN(C)[C@@H]1C(=O)C(C(N)=O)=C(O)[C@@]2(O)C(=O)C3=C(O)c4c(O)cccc4[C@@](C)(O)[C@H]3C[C@@H]12,4180 nM (active),inactive,inactive,,inactive,,8330 nM (active),,,

SMILES,Potency [1],Potency [2],Potency [3],Potency [4],Potency [5],Potency [6],Potency [7],Potency [8],Potency [9],Potency [10]
O=C(O)C(=O)c1cn(Cc2ccccc2)c2ccc(-c3ccc(OC(F)(F)F)cc3)cc12,,,,inactive,7430 nM (active),inactive,,23500 nM (active),,
CC(C)CC(N(C)C)C1(c2ccc(Cl)cc2)CCC1 (centres undefined),,inactive,inactive,inactive,inactive,inactive,,5260 nM (active),,
COC[C@@H](NC(C)=O)C(=O)NCc1ccccc1,inactive,inactive,inactive,inactive,,,,,,inactive
COC[C@H]1OC(=O)c2coc3c2[C@@]1(C)C1=C(C3=O)C2CCC(=O)[C@@]2(C)C[C@H]1OC(C)=O (some centres undefined),10500 nM (active),1320 nM (active),469 nM (active),,16600 nM (active),1180 nM (active),2640 nM (active),14800 nM (active),,
C#CCN(C)[C@H](C)Cc1ccccc1,,,inactive,inactive,inactive,inactive,2960 nM (active),inactive,,inactive
CC(O)(CS(=O)(=O)c1ccc(F)cc1)C(=O)Nc1ccc(C#N)c(C(F)(F)F)c1 (centres undefined),23500 nM (active),,187 nM (active),,1660 nM (active),1180 nM (active),,132 nM (active),,935 nM (active)
CC1=C2C[C@@H]3[C@@H](CC=C4C[C@@H](O)CC[C@@]43C)[C@@H]2CC[C@]12O[C@H]1C[C@H](C)CN[C@H]1[C@H]2C,,inactive,inactive,inactive,inactive,inactive,9350 nM (active),,,46.9 nM (active)
COC1(CS(=O)c2ccccc2)CCN(CCc2c[nH]c3ccc(F)cc23)CC1 (centres undefined),inactive,inactive,inactive,inactive,,inactive,3720 nM (active),,inactive,
O=C1CC[C@@]2(O)[C@H]3Cc4ccc(O)c5c4[C@@]2(CCN3CC2CC2)[C@H]1O5,,,inactive,inactive,inactive,inactive,,inactive,,
NCC1(CC(=O)O)CCCCC1,inactive,,inactive,,inactive,,,inactive,,
CN1CCN(C(=O)O[C@H]2c3nccnc3C(=O)N2c2ccc(Cl)cn2)CC1,,,inactive,inactive,inactive,inactive,,inactive,,
CNC(=O)N1N=C(c2ccc(N)cc2)c2cc3c(cc2CC1C)OCO3 (centres undefined),,,,inactive,2350 nM (active),3320 nM (active),14800 nM (active),16600 nM (active),1480 nM (active),
COc1ccc(C(CN(C)C)C2(O)CCCCC2)cc1 (centres undefined),inactive,inactive,inactive,inactive,,inactive,,,,
CCCC(C)(COC(N)=O)COC(=O)NC(C)C (centres undefined),,inactive,inactive,inactive,inactive,inactive,,,,
O=P1(NCCCl)OCCCN1CCCl (centres undefined),,inactive,inactive,,,inactive,,,7430 nM (active),
C[C@@H]1O[C@@H](O[C@H]2C[C@@H](O)[C@]3(CO)[C@H]4[C@H](O)C[C@]5(C)[C@@H](C6=CC(=O)OC6)CC[C@]5(O)[C@@H]4CC[C@]3(O)C2)[C@H](O)[C@H](O)[C@H]1O,66.2 nM (active),,59 nM (active),20.9 nM (active),10.5 nM (active),105 nM (active),,59 nM (active),,23.5 nM (active)
O=c1[nH]c2ccccc2n1CCCN1CCC(n2c(=O)[nH]c3cc(Cl)ccc32)CC1,,inactive,,inactive,18700 nM (active),,,41.8 nM (active),118 nM (active),

# Reference: PubChem BioAssay (NCATS)
